The sample as a whole holds a higher share of hits than the screen did.
PNC assembly inh: inhibitors of perinucleolar compartment assembly; AID 2417; PC3M PTB-GFP, PNC prevalence imaging, 16 h; hits give low values; 140,000 compounds, 3.1% hits; activity change (PNC), negative = inhibition, % at 10 µM;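 active means readout at or below -70, meaning at least 70% loss of cells showing the perinucleolar compartment, a nuclear body marking cancer cells; inconclusive means readout between -30 and a set limit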;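 further: plate controls were DMSO wells for no effect and camptothecin positive control wells for full effect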
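Read-out is percentage of cells bearing a perinucleolar compartment, from automated 20x imaging of fixed, Hoechst-stained PC3M PTB-GFP cells. Cells were seeded 4 h, then exposed 16 h to compound (23 nl of library stock) in duplicate plates.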
HTT ATP protect: Huntington cell model cytoprotection by ATP luminescence; PC12 HTT-Q103 induced, cytoprotection, ATP luminescence, 40 h; Potency, µM (titrated, usually from 56.4 µM), for inactives: cytoprotection (ATP increase), most hits filed as activators; 230,000 compounds, 0.14% hits; AID 1471; further: potency means the concentration at half of the fitted maximal effect; % of control where 0% means no effect; nearly all actives have a fitted effect of over 45% in size
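Quantitative HTS on tebufenozide-induced (100 nM) PC12 cells expressing HTTQ103 exon 1–GFP; compounds tested as a concentration series; survival measured via cellular ATP.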
HttQ103 aggreg: inhibitors of mutant huntingtin aggregate formation in PC12 cells; PC12 HttQ103-GFP aggregates, Acumen cytometry, 40 h; Potency, µM (titrated, usually from 46.1 µM), for inactives: at the top dose activity change, negative = inhibition, usual class: inhibitors; 220,000 compounds, 1.1% hits; AID 1688; further: potency means the concentration at half of the fitted maximal effect; on the % scale 0 is the no-effect control and ±100 the full control effect; nearly all actives have a fitted effect of over 60% in size
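Quantitative HTS on tebufenozide-induced (100 nM) PC12 cells stably expressing polyQ103 Huntingtin exon 1–GFP. Reduction of bright GFP aggregates, detected by laser scanning cytometry after lysis, identified actives across the titration.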
Starred values were filed as active, the others as inactive; ? = inconclusive; . = no result shown; [ ] = another dose, or the depositor's remark. Unless noted, the call rests on the fitted dose curve; in most records, active means well fitted curve in the direction sought with a large enough effect; inconclusive means small, poorly fitted or top-dose-only effect, or another doubt; inactive means no such curve, though single readings can be large; an effect the other way counts as inactive or inconclusive.

SMILES | PNC assembly inh | HTT ATP protect | HttQ103 aggreg
CCCCN(C)C(=O)C1CCC(=O)N(c2cc(OC)c(OC)c(OC)c2)C1c1ccc(OC)cc1 (configuration not stated) | -100.0* | -5.6%[10 µM] | 11.9%
COc1cccc2c3c(c(C)nc12)CC(CO)O3 (configuration not stated) | . | -21.5% | .
Cc1ccc2[nH]c(=O)c(CNC(C)(C)C)cc2c1 | -106.9* | -17.0%[0.074 µM] | 7.4%
O=C(COC(=O)C12CC3CC(CC(O)(C3)C1)C2)NC(=O)NCc1ccco1 | -27.9 | 1.3%[0.074 µM] | 3.6%
CCN1C(=O)/C(=C2\C=Cc3cc(C)ccc3N2CC)OC1=S | ? | 12.1%[10 µM] | 3.7%
Cc1cc(C)c(C)c(OCC(=O)NCC2CCCO2)c1 (configuration not stated) | -90.4* | -4.0%[0.074 µM] | -1.5%
C=CCn1c(SCC(=O)Nc2cc(C)ccc2C)nnc1-c1cnccn1 | 9.5 | -9.5%[0.074 µM] | 0.3%
COc1cc(C2=NOC(C(=O)NCc3ccccn3)C2)cc(OC)c1OC (configuration not stated) | ? | -76.2% | 14.9%
Cc1ccc(Nc2nnns2)cc1 | 25.3 | -24.8% | 7.0%
Cc1ccc(O)c(NC(=O)CCCC(=O)O)c1 | -101.0* | 9.3% | 2.7%
CC1CCN(c2nc3nonc3nc2Nc2ccc(F)cc2)CC1 | . | 36.5%[10 µM] | 15.5%[9.22 µM]
CCOC(=O)N1CCC(NC(=O)CSCc2nc(-c3cccc(OC)c3)oc2C)CC1 | 19.0 | 15.5%[10 µM] | 4.2%
Cc1nn(-c2ccccc2Cl)c(Cl)c1/C=N/Nc1nc2ccccc2s1 | -82.6* | 7.3%[10 µM] | -13.3%
C#CCOCCOCCOCCNc1nc(N2CCN(C(=O)[C@H](Cc3ccc(O)cc3)n3cc([C@@H](N)C(C)CC)nn3)CC2)nc(N2CCN(C(=O)[C@H](Cc3cc4ccccc4[nH]3)n3cc([C@@H](N)Cc4ccc(O)cc4)nn3)CC2)n1 (some centres not stated) | . | -11.4%[10 µM] | -1.8%[9.22 µM]
CC(Oc1ccccc1)C(=O)NNC(=O)c1ccccn1 (configuration not stated) | -7.3 | 3.9%[10 µM] | -28.3%
Cc1ccc(-c2csc(NC(=O)CSc3nc(C)cs3)n2)cc1 | -19.9 | -24.4%[10 µM] | 21.1%
COC(=O)c1c(-c2ccc(C)cc2)csc1NC(=O)Cc1ccc(OC)c(OC)c1 | -29.3 | -14.6% | ?
NC(=O)c1cccnc1Oc1cccc(Cl)c1 | ? | 0.8% | -10.3%
COc1ccc(-n2nnnc2SCC(=O)NCCc2ccccc2)cc1OC | . | . | 0.8%
O=C(O)c1ccc(N/N=C/c2cccc3cccnc23)cc1 | . | 2.4%[10 µM] | -8.0%[9.22 µM]
COC(=O)Nc1nnc(-c2ccccc2OC)s1 | . | -7.4%[10 µM] | 16.3%[9.22 µM]
O=C(NCc1cccs1)C1CCCCC1 | ? | 20.7% | -1.9%
CCOc1c2ccc(C(=O)NCCCCc3ccccc3)cc2nn1C | 47.7 | -20.5% | 7.0%
CSc1cc(/C=N/O)c(SC)s1 | -5.3 | 21.4%[10 µM] | 12.6µM*
CCOC(=O)Cn1nnc(-c2cccc(OC)c2)n1 | ? | -29.2%[10 µM] | 9.0%
SMILES | PNC assembly inh | HTT ATP protect | HttQ103 aggreg
CCOC(=O)C1C(C(=O)OCC)C1(c1ccccc1)c1ccccc1 (configuration not stated) | 1.3 | 15.5%[10 µM] | -0.1%
Cc1cc(C)n(-c2nc3sc4c(c3c3nnc(SCC(N)=O)n23)CC(C)(C)OC4)n1 | -100.0* | -4.3%[10 µM] | 11.2%
Cc1cc(C)cc(Oc2ccc(N)cc2)c1 | 34.7 | -18.0% | 7.0%
COc1c(C(=O)Nc2ccc(Cc3ccncc3)cc2)ccc2ccccc12 | 16.4 | . | 12.6µM*
Cc1cc([N+](=O)[O-])nn1CC(=O)N1CCc2ccccc2C1 | 36.3 | -2.8% | -7.3%
COc1ccc(-n2ncc(Cl)c(Cl)c2=O)cc1 | . | . | 3.98µM*
COC(=O)c1ccccc1NC(=O)CSc1nc(NC(=O)c2ccccc2)c2c(C)c(C)oc2n1 | 7.3 | ? | 8.9%
COC(=O)/C(=C/c1ccco1)NC(=O)c1ccc(Br)o1 | . | . | 17.8%
Cc1sc2nc(SCC(=O)N3CCCC3)[nH]c(=O)c2c1C | -80.1* | -16.0% | -11.8%
Cc1ccc(CNC(=O)Cc2ccc(-n3cccc3)cc2)cc1 | -22.1 | -27.0%[10 µM] | -24.4%
COc1ccc(Nc2nc3ccccc3nc2NS(=O)(=O)c2cccs2)c(OC)c1 | . | 0.2%[10 µM] | -17.2%[9.22 µM]
Cc1sc2ncnc(OCC(=O)Nc3ccc4c(c3)OCCO4)c2c1C | -28.5 | -6.8% | -0.5%
FC(F)Oc1ccc(-c2csc(Cc3nnc4n3CCCCC4)n2)cc1 | -100.0* | -6.0%[10 µM] | -21.3%
C=CCOc1c(Br)cc(/C=N/O)cc1OCC | -108.6* | -0.1%[10 µM] | -20.3%
O=C(NCC1CCCO1)c1ccc(S(=O)(=O)N2CCC(c3nc4ccc(Cl)cc4[nH]3)CC2)cc1 (configuration not stated) | -100.0* | -7.2%[10 µM] | -38.7%
O=C(NCCN1CCOCC1)c1ccc(CS(=O)(=O)Cc2ccccc2F)o1 | 26.5 | ? | -6.2%
N=C1C(c2ccccc2)=C(O)CN1c1cccc(S(=O)(=O)Nc2cccc(C(F)(F)F)c2)c1 | 46.5 | -12.8%[10 µM] | 7.1%
Cc1cccc(NC(=S)NCc2ccco2)n1 | . | ? | 16.6%
CN(c1ccc(C(=O)NCc2cccnc2)cc1)S(C)(=O)=O | -100.0* | 19.2%[0.074 µM] | 10.4%
O=[N+]([O-])c1ccc(O)c(Nc2ncnc3ccc(Br)cc23)c1 | . | -157.3% | 31.6µM*
CC1=C(C(=O)OC(C)(C)C)C(c2cccs2)NC(=O)N1 (configuration not stated) | -95.0* | 3.1%[10 µM] | -13.4%
Cc1c(Br)c([N+](=O)[O-])nn1CCCC(=O)Nc1c(C)n(C)n(-c2ccccc2)c1=O | . | -40.4% | 6.2%
CCCCCc1ccc(OCCOCCn2c[n+](C)c3ccccc32)c(CCCCC)c1 | . | -85.3% | 11.2µM*
Cn1ccnc1SCC(=O)NC12CC3CC(CC(C3)C1)C2 | -126.5* | -9.3% | -8.6%
Cc1nc2ccccc2n1C(=O)c1ccccc1[N+](=O)[O-] | -1.8 | . | 0.141µM*
SMILES | PNC assembly inh | HTT ATP protect | HttQ103 aggreg
CSc1nnc(Cn2c(=O)sc3ccccc32)n1-c1ccccc1 | -105.7* | -24.2% | 6.8%
Cc1ccc(-n2c(SCC(=O)OC(C)C)nnc2-c2ccncc2)cc1 | -100.0* | -13.3% | 17.5%
CCOc1ccc(C(=O)NC(=S)Nc2ccccc2OC)cc1[N+](=O)[O-] | -17.1 | -16.9%[0.074 µM] | -0.5%
Cc1ccc(-c2nc(-c3ccccc3)no2)c(Cl)c1 | 18.9 | -126.3% | -1.8%
N#Cc1ccc(C(c2nnnn2C2CCCC2)N2CCC(Cc3ccccc3)CC2)cc1 (configuration not stated) | 52.2 | 9.8% | -9.9%
COc1ccc(C2C(C(C)=O)=C(O)C(=O)N2CCCn2ccnc2)cc1 (configuration not stated) | 64.3 | 3.3% | 6.9%
Cc1ccc(C(=O)OCC(=O)NC(=O)c2cccn2C)cc1[N+](=O)[O-] | . | -3.7%[10 µM] | -10.7%[9.22 µM]
N#Cc1cn(CC(=O)N2CCCc3ccccc32)c2ccccc12 | 65.9 | 15.1%[10 µM] | -15.9%
O=[N+]([O-])c1ccc(O)c(Nc2ncnc3ccccc23)c1 | . | -11.4%[10 µM] | 9.7%[9.22 µM]
CC1=CSC2=NS(=O)(=O)CCN12 | . | 1.3%[10 µM] | 12.2%[9.22 µM]
O=C(NCc1ccc2c(c1)OCO2)c1ccc(CS(=O)(=O)c2cccc(C(F)(F)F)c2)o1 | -22.8 | 12.4% | ?
O=C(Nc1ccccc1C(=O)NCc1cccnc1)c1cccc([N+](=O)[O-])c1 | . | 4.6% | 9.2%
CC1CCN(c2nc(-c3ccccc3O)nc3ccccc23)CC1 | -9.1 | -6.5% | -4.4%
Cc1cc(C(=O)Oc2ccccc2C(=O)O)c(C)o1 | -100.0* | -8.3%[0.074 µM] | -14.8%
